Records with an inconclusive call do not appear. Entries that show only a call come without a potency. Values without a mark were called inactive. The source made the active and inactive calls. Calls come from the whole dose curve; tested in HEK293 reporter line.
assay: qHTS for Inhibitors of the Functional Ribonucleoprotein Complex (vRNP) of Lassa (LASV) Arenavirus: LASV Primary Screen - GLuc reporter signal (AID 1347082); details: LASV minigenome vRNP, Gaussia luciferase reporter; series mostly up to 57.5 µM; note: nearly all actives have a fitted effect of over 60% in size

Row | SMILES | Potency | activity change, negative = inhibition
1 | CC(C)Cc1ccc(CC(=O)O)cc1 | inactive | –
2 | CC(CCc1ccc(O)cc1)NCCc1ccc(O)c(O)c1 (stereo not drawn) | inactive | –
3 | COC(=O)C1=C(C)NC(C)=C(C(=O)OCCc2ccc(N3CCN(C(c4ccccc4)c4ccccc4)CC3)cc2)C1c1cccc([N+](=O)[O-])c1 (stereo not drawn) | inactive | –
4 | CC(=O)OCC(=O)[C@@]1(O)[C@H](OC(C)=O)C[C@H]2[C@@H]3CCC4=CC(=O)C=C[C@]4(C)[C@@]3(F)[C@@H](O)C[C@@]21C | inactive | –
5 | O=C(O)CCCC[C@@H]1SC[C@@H]2NC(=O)N[C@@H]21 | inactive | –
6 | O=C1[C@@H]2[C@H]3CC[C@H](C3)[C@@H]2C(=O)N1CCCCN1CCN(c2ncccn2)CC1 | inactive | –
7 | CNCCCC12CCC(c3ccccc31)c1ccccc12 | inactive | –
8 | NCCCNCCSP(=O)(O)O | inactive | –
9 | Cc1cccc(C)c1NC(=O)CC12CCCN1CCC2 | inactive | –
10 | NC(CS)C(=O)O (stereo not drawn) | inactive | –
11 | CC(=O)c1ccc(S(=O)(=O)NC(=O)NC2CCCCC2)cc1 | inactive | –
12 | Nc1ccc(C(=O)OCC(O)CO)cc1 (stereo not drawn) | inactive | –
13 | CNNCc1ccc(C(=O)NC(C)C)cc1 | inactive | –
14 | c1ccc2sc(SSc3nc4ccccc4s3)nc2c1 | inactive | –
15 | CC(CC(C#N)(c1ccccc1)C(C)C)N(C)C (stereo not drawn) | inactive | –
16 | CC(C)C(=O)Nc1cccc(C(F)(F)F)c1 | inactive | –
17 | Cc1cccc(C)c1OCC(=O)N[C@@H](Cc1ccccc1)[C@@H](O)C[C@H](Cc1ccccc1)NC(=O)[C@H](C(C)C)N1CCCNC1=O | inactive | –
18 | CN1CC(=O)NC1=N | inactive | –
19 | CCOc1ccccc1OCC1CNCCO1 (stereo not drawn) | inactive | –

Row | SMILES | Potency | activity change, negative = inhibition
20 | O=C(O)c1ccc(S(=O)(=O)N(Cl)Cl)cc1 | inactive | –
21 | CC(C(=O)O)c1ccc2c(c1)CC(=O)c1ccccc1S2 (stereo not drawn) | inactive | –
22 | COc1ccccc1N1CCN(CCCCNC(=O)c2ccc(-c3ccc(C(C)=O)cc3)cc2)CC1 | inactive | –
23 | CCn1cc(C(=O)O)c(=O)c2cnc(N3CCCC3)nc21 | – | 2.17% [at 11.5 µM]
24 | COc1cc2c(Nc3ccc(Br)cc3F)ncnc2cc1OCC1CCN(C)CC1 | inactive | –
25 | CCc1cc(C(N)=S)ccn1 | inactive | –
26 | COc1cnc(NS(=O)(=O)c2ccc(N)cc2)nc1 | inactive | –
27 | Nc1ccc(C(=O)Nc2ccccc2N)cc1 | inactive | –
28 | CC(=O)Nc1ccc(S(=O)(=O)Nc2cc(C)on2)cc1 | inactive | –
29 | NC(=O)NC1NC(=O)NC1=O (stereo not drawn) | inactive | –
30 | NC(=O)c1ccccc1O | inactive | –
31 | CCCCCCCC(=O)OCC(COC(=O)CCCCCCC)OC(=O)CCCCCCC | inactive | –
32 | CCCC(=O)O[C@]1(C(=O)CO)CC[C@H]2[C@@H]3CCC4=CC(=O)CC[C@]4(C)[C@H]3[C@@H](O)C[C@@]21C | inactive | –
33 | O=C(O)c1cc(=O)c2ccccc2o1 | inactive | –
34 | Cc1cc(C)nc(NS(=O)(=O)c2ccc(N)cc2)n1 | inactive | –
35 | CCN1CCC[C@H]1CNC(=O)c1c(O)c(Cl)cc(Cl)c1OC | inactive | –
36 | CCCCOC(=O)c1ccc(N)cc1 | inactive | –
37 | CNC[C@H](O)c1cccc(O)c1 | inactive | –
38 | O=C(O)/C=C(\CC(=O)O)C(=O)O | inactive | –

From PubChem BioAssay (NCATS)
